Source: PubChem BioAssay (NCI)
This is part of a sample that, as a whole, favours compounds with a hit. Of some 79,000 tested, about 15% had one in any assay. The source made the active and inactive calls. Cut-off read from the data, not from the text of the source: active = growth inhibition above about 70%; inactive = the rest.

Assays:
[1] = NCI Yeast Anticancer Drug Screen. Data for the rad50 strain (AID 155);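 note: 0% = growth of vehicle-only cultures of the same strain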; conditions: S. cerevisiae rad50 strain growth inhibition, active compounds read high
Summary of the method: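 Yeast carrying a defined DNA repair defect were exposed to test compounds, and growth was compared with vehicle-treated controls to give percent inhibition.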

[2] = NCI Yeast Anticancer Drug Screen. Data for the mec2-1 strain (AID 157); conditions: S. cerevisiae mec2-1 strain, active compounds read high
Summary of the method: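 Vehicle-treated cultures served as reference for growth inhibition of compound-exposed mec2-1 yeast.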

[3] = NCI Yeast Anticancer Drug Screen. Data for the sgs1 mgt1 strain (AID 161);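 note: 0% = growth of cultures given vehicle only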; conditions: S. cerevisiae sgs1 mgt1 strain, active compounds read high
Summary of the method: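 Genetically altered yeast, compound exposure, growth inhibition relative to vehicle.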

[4] = NCI Yeast Anticancer Drug Screen. Data for the cln2 rad14 strain (AID 165);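 note: 0% = growth equal to vehicle treated cultures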; conditions: S. cerevisiae cln2 rad14 strain, active compounds read high
Summary of the method: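 Each compound was tested on cln2 rad14 yeast. Inhibition of growth was calculated against vehicle-exposed controls.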

[5] = NCI Yeast Anticancer Drug Screen. Data for the bub3 strain (AID 167); conditions: S. cerevisiae bub3 mutant strain, active compounds read high
Summary of the method: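 Compounds were applied to a genetically altered yeast strain carrying a cell-cycle control defect. Growth inhibition was scored against vehicle-treated controls.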

[6] = NCI Yeast Anticancer Drug Screen. Data for the mlh1 rad18 strain (AID 175); conditions: S. cerevisiae mlh1 rad18 strain growth inhibition, active compounds read high
Summary of the method: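 Vehicle-treated cultures served as the reference for growth inhibition in a yeast strain carrying DNA damage repair alterations exposed to each compound.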

[7] = at 5.0 µM (retest, dose inferred, filed as 0.5)
[8] = at 50.0 µM (retest, dose inferred, filed as 5.0)

Measured: growth inhibition

O=C1Nc2ccc([N+](=O)[O-])c3c([N+](=O)[O-])ccc1c23
inactive: [1]; [7] 4% | [2]; [7] 11% | [2]; at 50.0 µM 47.4% | [3]; [7] 3% | [3]; at 50.0 µM 57.5% | [4]; [7] 0% | [4]; [8] 39% | [4]; at 50.0 µM 69.8% | [5]; [7] 2% | [5]; at 50.0 µM 34.2% | [6]; [7] 47%
active: [1]; [8] 82% | [1]; at 50.0 µM 79% | [2]; [8] 81% | [3]; [8] 88% | [5]; [8] 70% | [6]; [8] 94% | [6]; at 50.0 µM 90.7%

c1nc(N2CCOCC2)c2[nH]cnc2n1
inactive: [1]; [7] 5% | [1]; [8] -5% | [1]; at 50.0 µM 22.1% | [2]; [7] -1% | [2]; [8] -7% | [2]; at 50.0 µM 8.05% | [3]; [7] 0% | [3]; [8] 4% | [3]; at 50.0 µM 12.2% | [4]; [7] -1% | [4]; [8] -13% | [4]; at 50.0 µM 36.5% | [5]; [7] -2% | [5]; [8] 8% | [5]; at 50.0 µM -5.75% | [6]; [7] 5% | [6]; [8] 5% | [6]; at 50.0 µM 17.4%

O=C1C=CC2C(=O)c3ccccc3C(=O)C2=C1 (stereo not given)
active: [1]; [8] 89% | [1]; at 50.0 µM 73.5% | [2]; [8] 76% | [3]; [8] 72% | [4]; [8] 71%
inactive: [1]; [7] 21% | [2]; [7] 17% | [2]; at 50.0 µM 63.5% | [3]; [7] 4% | [3]; at 50.0 µM 56.9% | [4]; [7] 5% | [4]; at 50.0 µM 66.7% | [5]; [7] 1% | [5]; [8] 55% | [5]; at 50.0 µM 45.5% | [6]; [7] 4% | [6]; [8] 67% | [6]; at 50.0 µM 69.2%

Cc1ccc2nc(C[n+]3cccc4ccccc43)ccc2c1
active: [1]; [7] 96% | [1]; [8] 99% | [1]; at 50.0 µM 88.8% | [2]; [7] 95% | [2]; [8] 100% | [2]; at 50.0 µM 81.1% | [3]; [7] 88% | [3]; [8] 99% | [3]; at 50.0 µM 99.4% | [4]; [7] 92% | [4]; [8] 98% | [4]; at 50.0 µM 99% | [5]; [7] 96% | [5]; [8] 99% | [5]; at 50.0 µM 99.7% | [6]; [7] 96% | [6]; [8] 99% | [6]; at 50.0 µM 99.5%

O=C1CSC2(CCN(CCCN3c4ccccc4Sc4ccc(Cl)cc43)CC2)N1
active: [1]; [8] 100% | [1]; at 50.0 µM 98.9% | [2]; at 50.0 µM 99.1% | [3]; at 50.0 µM 99.3% | [4]; [8] 100% | [4]; at 50.0 µM 99% | [5]; [8] 99% | [5]; at 50.0 µM 97.5% | [6]; [8] 99% | [6]; at 50.0 µM 91.2%
inactive: [1]; [7] 8% | [2]; [7] -4% | [2]; [8] 45% | [3]; [7] 3% | [3]; [8] 53% | [4]; [7] -11% | [5]; [7] -2% | [6]; [7] -17%

Clc1ccc(CN2COc3c(ccc4cccnc34)C2)c(Cl)c1
active: [1]; [8] 91% | [1]; at 50.0 µM 98.1% | [2]; at 50.0 µM 98.9% | [3]; [8] 98% | [3]; at 50.0 µM 99% | [4]; [8] 98% | [4]; at 50.0 µM 97.7% | [5]; [8] 99% | [5]; at 50.0 µM 99% | [6]; [8] 98% | [6]; at 50.0 µM 99.1%
inactive: [1]; [7] 2% | [2]; [7] 2% | [2]; [8] 67% | [3]; [7] 4% | [4]; [7] -9% | [5]; [7] -6% | [6]; [7] 3%

CN(C)c1ccc(C(c2cc3c(cc2O)OCO3)N2CCCC2)cc1 (stereo not given)
active: [1]; [8] 99% | [1]; at 50.0 µM 99.2% | [2]; [8] 99% | [2]; at 50.0 µM 99.4% | [3]; [8] 99% | [3]; at 50.0 µM 99.2% | [4]; [8] 99% | [4]; at 50.0 µM 99.1% | [5]; [8] 99% | [5]; at 50.0 µM 99.4% | [6]; [8] 99% | [6]; at 50.0 µM 99.2%
inactive: [1]; [7] 7% | [2]; [7] 15% | [3]; [7] -3% | [4]; [7] -3% | [5]; [7] 0% | [6]; [7] -7%

O=C(O)CSCc1cc2c3ccccc3sc2c2ccccc12
active: [1]; [8] 99% | [1]; at 50.0 µM 97.9% | [2]; [8] 99% | [2]; at 50.0 µM 97.2% | [3]; [8] 98% | [3]; at 50.0 µM 93.2% | [4]; [8] 99% | [4]; at 50.0 µM 97.7% | [5]; [8] 99% | [5]; at 50.0 µM 96.8% | [6]; [8] 99% | [6]; at 50.0 µM 98.5%
inactive: [1]; [7] 49% | [2]; [7] 29% | [3]; [7] 30% | [4]; [7] 52% | [5]; [7] 31% | [6]; [7] 35%

Nc1nc(-c2ccccn2)cc2c(Cl)cccc12
active: [1]; [8] 90% | [2]; [8] 96% | [3]; [8] 92% | [4]; [8] 75% | [5]; [8] 91% | [6]; [8] 96%
inactive: [1]; [7] 12% | [1]; at 50.0 µM -2.3% | [2]; [7] 23% | [2]; at 50.0 µM -22.1% | [3]; [7] 21% | [3]; at 50.0 µM 11.7% | [4]; [7] 13% | [4]; at 50.0 µM 3.7% | [5]; [7] -8% | [5]; at 50.0 µM 17.6% | [6]; [7] 34% | [6]; at 50.0 µM 8.75%

CCOC(=O)C(=Cc1ccccc1Br)C(=O)OCC
active: [1]; [8] 92% | [1]; at 50.0 µM 78.5% | [2]; [8] 94% | [2]; at 50.0 µM 92.5% | [3]; at 50.0 µM 96.5% | [4]; [8] 93% | [5]; [8] 96% | [5]; at 50.0 µM 95.7% | [6]; [8] 97% | [6]; at 50.0 µM 96.2%
inactive: [1]; [7] 16% | [2]; [7] 33% | [3]; [7] 20% | [3]; [8] -18% | [4]; [7] 17% | [4]; at 50.0 µM 67.8% | [5]; [7] 26% | [6]; [7] 14%
